Key:
Test in all cases: PBM binding z-score (relative to random genomic background probes); higher = stronger binding; sequences stand for … in GC…GCGATTGACAGCGTAGAATGAAGG
[1] = tested on: FXR:RXRa (NR concentration 270 nM, RXRa partner concentration 90 nM)
Outline: (§1)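 For binding z-scores, the reference was random background probes on custom Agilent 4×180K protein-binding microarrays. These arrays were incubated 1 h with ligand-free nuclear receptor dimers in PBS pH 7.4, 2% milk, 0.02% Triton X-100, 1 mM DTT, 0.2 mg/mL BSA and 0.4 mg/ml salmon testes DNA. Fluorescence was scanned after antibody detection of each partner (one per run) and regression-normalized.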

[2] = tested on: LXRa:RXRa (NR concentration 270 nM, RXRa partner concentration 90 nM)
Outline: as §1

[3] = tested on: LXRa homodimer (NR concentration 270 nM)
Outline: as §1

[4] = tested on: LXRb:RXRa (NR concentration 270 nM, RXRa partner concentration 90 nM)
Outline: as §1

[5] = tested on: LXRb homodimer (NR concentration 270 nM)
Outline: as §1

[6] = tested on: PPARa:RXRa (NR concentration 270 nM, RXRa partner concentration 90 nM)
Outline: as §1

[7] = tested on: PPARg:RXRa (NR concentration 180 nM, RXRa partner concentration 90 nM)
Outline: as §1

[8] = tested on: PPARg:RXRa 270nM:90nM, anti-RXR (NR concentration 270 nM, RXRa partner concentration 90 nM)
Outline: as §1

[9] = tested on: PPARg:RXRa 30nM:10nM, anti-RXR (NR concentration 30 nM, RXRa partner concentration 10 nM)
Outline: as §1

[10] = tested on: PPARg:RXRa 90nM:30nM, anti-RXR (NR concentration 90 nM, RXRa partner concentration 30 nM)
Outline: as §1

[11] = tested on: PPARg:RXRa DBDmut IVT, anti-RXR (DBD mutation: RXRa K156A/R161A, NR concentration 270 nM, RXRa partner concentration 90 nM)
Outline: as §1

[12] = tested on: PPARg:RXRa IVT, anti-PPARg (NR concentration 270 nM, RXRa partner concentration 90 nM)
Outline: as §1

[13] = tested on: PPARg DBDmut:RXRa IVT, anti-PPARg (DBD mutation: PPARg1 K132A/R137A, NR concentration 270 nM, RXRa partner concentration 90 nM)
Outline: as §1

[14] = tested on: PPARg DBDmut IVT, anti-PPARg (DBD mutation: PPARg1 K132A/R137A, NR concentration 270 nM)
Outline: as §1

[15] = tested on: PPARg homodimer (NR concentration 180 nM)
Outline: as §1

[16] = tested on: PXR:RXRa (NR concentration 270 nM, RXRa partner concentration 90 nM)
Outline: as §1

[17] = tested on: PXR homodimer (NR concentration 270 nM)
Outline: as §1

[18] = tested on: RARa:RXR (NR concentration 270 nM, RXRa partner concentration 90 nM)
Outline: as §1

[19] = tested on: RARa homodimer (NR concentration 270 nM)
Outline: as §1

[20] = tested on: RARb:RXRa (NR concentration 270 nM, RXRa partner concentration 90 nM)
Outline: as §1

Sequence	PBM binding z-score [1]	PBM binding z-score [2]	PBM binding z-score [3]	PBM binding z-score [4]	PBM binding z-score [5]	PBM binding z-score [6]	PBM binding z-score [7]	PBM binding z-score [8]	PBM binding z-score [9]	PBM binding z-score [10]	PBM binding z-score [11]	PBM binding z-score [12]	PBM binding z-score [13]	PBM binding z-score [14]	PBM binding z-score [15]	PBM binding z-score [16]	PBM binding z-score [17]	PBM binding z-score [18]	PBM binding z-score [19]	PBM binding z-score [20]
ATATGTAGGTTAAGGGTCACTCAGGTTGGTTCGC	4.78	4.46	1.96	4.27	1.2	6.85	11.8	10.2	10.8	11.2	7.97	8.15	1.94	2.59	3.56	5.09	1.94	6.1	2.24	3.95
TCGGCTAGGTCAGTTGGTCAGCTAACGAGCTGCC	1.1	0.58	-0.132	0.27	-0.753	1.48	0.0282	1.28	0.913	1.11	1.62	1.9	-0.718	-0.778	0.3	0.186	-0.113	0.266	-0.561	3.52
TGAATGAGGTTATAAGATCAGGGATCGTTGCAAA	1.25	1.28	-0.202	0.676	-0.353	2.81	1.56	2.12	0.946	1.28	0.979	1.86	1.31	0.477	0.305	0.783	0.0722	1.24	0.256	0.862
TAGCCTTGGTCATGGGCCAGTATACCACGCGAAC	-0.772	-0.685	-0.571	-0.54	-1.16	-0.311	0.351	-0.0225	-0.592	-0.107	-1.28	0.113	-0.568	-0.717	-0.713	-0.329	-0.952	-0.342	-1.21	0.734
CGAAGTAGGTCAAGGACAGTGAATCTCCGCACGC	3.88	2.75	0.0941	1.82	-0.179	5.28	8.14	6.95	4.62	6.44	8.4	8.73	5.06	1.85	2.14	1.39	-0.253	2.46	0.686	3.95
CATACGGGGTCAGCTAGGCCAGAGTAGGGACGGC	7.18	5.6	0.0211	4.81	1.12	6.17	7.29	6.63	3.71	5.39	2.55	4.45	1.49	1.86	2.4	4.79	0.529	5.51	0.858	4.84
GGAACGAGGGCAAAATTGATAGCATCTGTCGACG	0.343	0.168	-0.325	0.129	-0.58	1.03	1.22	1.52	0.191	0.732	3.25	2.12	0.369	-0.0358	0.19	0.226	-0.165	0.355	-0.196	1.57
ATCGCAAGGTCGTGAGGTGAGTATACAGAAAGGC	2.59	1.9	-0.0908	1.6	-0.382	3.36	1.49	1.84	0.321	0.863	-0.158	1.26	0.877	-0.102	0.794	1.78	0.241	2.78	-0.445	2.67
CAAACTAGGTCAAGATGTCAAAGTCCGCTTCCCG	3.9	3.18	0.475	2.4	0.306	4.98	8.33	7.27	4.86	7.04	8.4	8.48	2.81	1.01	2.29	1.86	-0.0603	3.02	0.666	4.12
CTCGAAGGGTCGTGCTCAGGTGAGTATACCAAAC	2.01	1.45	-0.37	1.52	-0.487	2.89	0.441	1.12	-0.0599	0.72	-0.253	0.525	-0.515	0.0417	0.506	1.37	-0.509	2.56	-0.561	2.31
TCATATAGGTAAATGGTAGGTGAAAGTCCGATCT	1.34	1.54	0.813	1.26	0.456	1.8	1.39	3.17	3.85	3.74	4.03	3.04	0.629	0.943	1.37	0.974	0.669	1.43	1.61	0.698
CCTACTGGGCCATCAGGTCATTGCTATCAACGTT	1.55	1.63	1.36	1.64	-0.479	2.83	2.62	3.75	1.26	2.92	4.86	4.95	0.318	-0.34	1.02	1.75	0.209	2.17	-0.0297	2.35
GCTATTAGTTGTAAGGGCAACCGAATGATTCTCG	0.301	0.305	0.235	0.38	-0.00961	0.472	0.397	0.63	0.129	0.634	0.378	0.518	0.0721	0.01	0.811	0.273	0.159	0.496	0.359	1.41
CGTCCCAGGTCATAGGAGGTCAGTGAAGACAGAT	5.9	6.34	4.26	5.07	0.872	4.83	3.87	4.13	1.16	2.74	1.76	3.65	0.856	0.281	3.83	6.15	2.57	4.89	2.28	4.5
CGTCCAAGGGCATAGGAGGTCAGTGAAGACAGAT	3.02	5.05	1.32	2.56	-0.901	3.11	1.15	1.38	-0.000502	0.667	0.6	2.11	-0.528	-0.863	1.67	4.38	1.16	3	0.923	3.53
CCTTACGGGTCAAGGTTTTAGCACGGGTGGTACG	4.88	3.1	0.107	2.74	-0.202	4.56	4.23	4.44	1.43	3.33	2.52	3.36	0.173	-0.72	2.55	2.95	-0.244	4.13	0.944	4.2
TCTTGTAGATCAAAGGTAAAGAAAGCCGAAGCCT	0.667	0.672	-0.3	0.446	-0.436	3.14	5.41	6.12	6.21	6.93	2.51	2.4	0.0443	-0.451	0.519	0.378	0.111	0.715	-0.116	0.397
TCTTGTAGATGAAAGGTTAAGAAAGCCGAAGCCT	1.26	1.83	0.275	1.67	0.361	3.62	5.98	6.86	6.79	7.44	2.04	2.16	0.389	0.195	0.811	1.29	0.117	2.05	0.435	1.73
GCGACTGGGGCATCAGCAGGTTAGCATAACTTAA	-0.723	-0.775	-0.738	0.063	-1.51	0.705	0.575	0.572	-0.512	0.0276	3.62	2.57	-1.06	-1.09	-0.262	-0.392	-0.845	-0.492	-0.942	0.511
TCTATTAGTTGATTAGGGCATCCGAAACAGCGGA	0.685	0.731	0.192	0.397	0.553	0.769	0.185	1.91	3.47	2.78	2.14	1.16	0.865	0.919	1.28	0.607	0.652	0.754	1.52	0.788
CCTTACGGGGCAAGGTTATAGCACGGGTGGTACG	0.333	0.325	-0.577	0.153	-0.736	1.33	0.791	0.819	-0.199	0.442	-0.0352	0.442	-0.313	-0.783	0.309	0.145	-0.13	0.546	0.0698	1.78
TTACCAAGGCGAGCTGAGGTCGTTGATCCAACTC	0.487	0.298	-0.362	0.482	-0.87	0.95	-0.35	0.0213	-0.31	0.219	0.105	-0.00723	-0.484	-0.938	-0.375	1.71	0.0318	1.57	-0.628	0.286
AGAATGAGGTTATACGTAGATCAGGGATGAAAGT	2.37	1.9	0.0703	1.68	-0.152	3.09	2.07	2.01	0.736	1.73	3.98	2.18	1.78	0.781	0.69	1.28	0.675	1.93	0.93	1.44
CGTCCAAGGTCAGCCGGTCAGTGAAAGCGACGTG	5.37	3.63	0.364	2.5	-0.165	4.18	2.43	3.24	0.459	1.79	2.51	2.75	-0.217	-1.45	2.55	2.9	0.408	3.71	0.671	5
CCAACGAGGGCATGAGTTGATAGCAAATGCCGAT	0.351	0.134	-0.411	-0.153	-0.701	0.994	1.05	0.858	-0.155	0.242	1.66	1.08	-0.303	-0.467	-0.0585	0.213	-0.173	0.447	-0.402	1.69
CAAACTTGGTCACCGGAAGGTCAAAGTCCGCATG	3.58	3.72	3.5	3.39	0.75	3.7	2.29	3	0.605	2.01	2.35	3.45	0.726	1.15	2.58	4.26	1.08	4.78	0.786	3.77
ACTAGCAGGTCAAGTTTGGGTCACTCAAACAAAG	5.89	4.79	1.41	3.88	1.28	4.83	4.43	4.76	1.27	3.41	4.12	4.73	0.847	0.843	3.76	4.22	0.228	5.89	0.164	4.61
ACTATTAGTTGACTTAGGACAACCGATACGACGC	0.502	0.291	0.606	0.299	0.989	0.0286	1.11	0.164	0.448	0.273	-0.129	0.214	1.42	1.67	1.07	0.411	0.511	0.675	0.875	0.665
ATACCAAGTTGATCGTGAGGTCGTTGATACTAAC	1.48	1.03	0.823	1.31	0.171	1.22	0.148	0.229	0.0312	0.0356	-0.0424	-0.015	0.231	0.701	1.02	2.78	1.61	1.78	1.04	0.897

— the supplement of paper PMC6555819
